Screens as filed in PubChem.
Hits are enriched below; roughly 10% of the tested compounds scored in any of these assays.
HP1b binding inh = HP1-beta chromodomain-methylated histone interaction inhibition; P83916; Potency, µM (series often up to 114 µM), for the others: at the top dose activity change, negative = inhibition, actives largely listed as inhibitors; 0.56% of 390,000 active; AlphaScreen HP1-beta / biotin-H3K9me3 peptide binding; also: nearly all actives have a fitted effect of over 70% in size
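HP1-beta protein (50 nM final) preincubated 30 min at room temperature with biotinylated H3(1-18)K9me3 peptide (50 nM) in PBS pH 7.4, 0.01% Tween-20, then compound added for 30 min. AlphaScreen streptavidin donor/nickel chelate acceptor beads (10 ug/mL final), 30 min dark, luminescence read.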
G9a inh = blocks human histone lysine methyltransferase G9a. 8.8% of 350,000 active. G9a H3K9 monomethylation, AlphaScreen, 2 h. Q96KQ7. AID 504332. Potency, µM (series often up to 102 µM), inactives show top-dose activity, negative = inhibition, most hits filed as inhibitors; also: % is scaled to controls: 0 for no effect and ±100 for the full control effect; nearly all actives have a fitted effect of over 75% in size
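G9a (20 nM) was preincubated 15 min with compound, then reacted 2 h at room temperature with 500 nM biotin-H3K9 peptide and 20 µM SAM. Monomethyl-H3K9 detected by AlphaScreen using anti-H3K9me1 antibody.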
BAZ2B inh = inhibitors of human BAZ2B bromodomain; 4.4% of 360,000 active; Q9UIF8; AlphaScreen BAZ2B-H3K14Ac peptide displacement; Potency, µM (titrated, usually from 114 µM), without a hit: at the highest dose activity change, negative = inhibition, usual class: inhibitors; also: % is scaled to controls: 0 for no effect and ±100 for the full control effect; nearly all actives have a fitted effect of over 60% in size
Target sequence (Q9UIF8 whole entry, looked up): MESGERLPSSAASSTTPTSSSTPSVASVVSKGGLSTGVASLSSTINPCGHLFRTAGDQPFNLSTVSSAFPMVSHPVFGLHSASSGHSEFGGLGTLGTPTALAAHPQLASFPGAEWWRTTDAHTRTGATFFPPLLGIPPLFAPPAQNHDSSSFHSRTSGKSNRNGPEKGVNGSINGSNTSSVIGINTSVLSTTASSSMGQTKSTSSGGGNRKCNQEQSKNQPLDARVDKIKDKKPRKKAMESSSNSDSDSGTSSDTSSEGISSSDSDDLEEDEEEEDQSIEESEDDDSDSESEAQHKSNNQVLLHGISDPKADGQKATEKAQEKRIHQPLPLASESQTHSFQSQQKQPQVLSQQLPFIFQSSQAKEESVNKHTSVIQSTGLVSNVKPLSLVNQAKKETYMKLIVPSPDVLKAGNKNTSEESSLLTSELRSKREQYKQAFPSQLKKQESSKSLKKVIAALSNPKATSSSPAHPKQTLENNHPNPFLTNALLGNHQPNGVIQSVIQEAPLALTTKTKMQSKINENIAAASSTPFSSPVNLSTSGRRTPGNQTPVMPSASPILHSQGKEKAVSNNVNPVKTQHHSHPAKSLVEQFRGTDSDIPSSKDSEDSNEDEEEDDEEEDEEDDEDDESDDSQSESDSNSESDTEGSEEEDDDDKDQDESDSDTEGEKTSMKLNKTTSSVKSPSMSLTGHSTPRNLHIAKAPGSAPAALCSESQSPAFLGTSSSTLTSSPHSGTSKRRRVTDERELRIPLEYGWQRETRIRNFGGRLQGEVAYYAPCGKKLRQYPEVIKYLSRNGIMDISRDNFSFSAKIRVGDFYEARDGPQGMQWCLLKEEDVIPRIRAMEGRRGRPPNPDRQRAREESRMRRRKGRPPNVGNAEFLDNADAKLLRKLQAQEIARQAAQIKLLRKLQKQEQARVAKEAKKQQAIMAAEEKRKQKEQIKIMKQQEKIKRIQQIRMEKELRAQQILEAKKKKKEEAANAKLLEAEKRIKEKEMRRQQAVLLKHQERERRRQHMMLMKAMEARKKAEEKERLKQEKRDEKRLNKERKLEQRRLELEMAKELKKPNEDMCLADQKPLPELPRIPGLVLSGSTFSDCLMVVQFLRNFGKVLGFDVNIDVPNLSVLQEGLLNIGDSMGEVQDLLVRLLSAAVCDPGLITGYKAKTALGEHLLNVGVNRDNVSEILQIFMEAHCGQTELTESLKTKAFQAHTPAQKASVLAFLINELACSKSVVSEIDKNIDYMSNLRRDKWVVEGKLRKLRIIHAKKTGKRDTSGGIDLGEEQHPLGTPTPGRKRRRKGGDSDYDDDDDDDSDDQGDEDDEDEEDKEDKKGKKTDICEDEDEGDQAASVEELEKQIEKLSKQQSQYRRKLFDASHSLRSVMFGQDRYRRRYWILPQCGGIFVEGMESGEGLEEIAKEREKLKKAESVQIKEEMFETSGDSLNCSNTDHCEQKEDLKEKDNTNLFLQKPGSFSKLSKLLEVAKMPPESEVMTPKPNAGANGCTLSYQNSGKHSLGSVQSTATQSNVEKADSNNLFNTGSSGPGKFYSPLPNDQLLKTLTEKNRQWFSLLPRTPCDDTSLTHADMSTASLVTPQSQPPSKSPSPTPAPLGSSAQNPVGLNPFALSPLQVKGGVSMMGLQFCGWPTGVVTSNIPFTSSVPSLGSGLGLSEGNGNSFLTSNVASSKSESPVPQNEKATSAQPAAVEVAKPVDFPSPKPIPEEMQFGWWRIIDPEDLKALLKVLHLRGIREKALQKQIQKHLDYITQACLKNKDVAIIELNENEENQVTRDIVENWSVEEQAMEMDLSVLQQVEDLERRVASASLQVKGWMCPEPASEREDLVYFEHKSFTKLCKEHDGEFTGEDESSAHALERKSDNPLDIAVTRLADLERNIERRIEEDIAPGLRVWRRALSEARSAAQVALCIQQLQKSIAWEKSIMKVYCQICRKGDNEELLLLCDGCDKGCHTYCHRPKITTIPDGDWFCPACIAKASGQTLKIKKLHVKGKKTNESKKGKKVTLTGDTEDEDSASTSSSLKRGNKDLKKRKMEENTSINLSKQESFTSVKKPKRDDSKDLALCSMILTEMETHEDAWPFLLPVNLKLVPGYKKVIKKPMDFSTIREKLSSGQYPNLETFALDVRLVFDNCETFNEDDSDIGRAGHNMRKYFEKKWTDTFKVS
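AlphaScreen displacement: compounds (up to 110uM) incubated 30 min at room temperature with a preformed 50 nM BAZ2B/50 nM biotinylated H3K14Ac peptide complex in PBS pH 7.4 with Tween-20. Donor and acceptor beads at 10 ug/mL final added, 20 min light-protected before reading.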
GLS inhibitor = inhibitors of human glutaminase (GLS); O94925; GLS enzymatic activity, qHTS titration; Potency, µM (doses to about 45.5 µM), without a hit: at the highest dose activity change, negative = inhibition, usual class: inhibitors; 0.21% of 410,000 active; also: % is scaled to controls: 0 for no effect and ±100 for the full control effect
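Glutamate formation by hKGA was monitored fluorometrically using coupled glutamate oxidase, HRP and Amplex Red. Substrate was added as 1 mM L-glutamine solution; incubation was 30 min at RT after an initial read.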
JMJD2A Tudor = inhibitors of human JMJD2A Tudor domain. O75164. AlphaScreen JMJD2A-Tudor / H3K4me3 peptide binding. Potency, µM (doses to about 114 µM), without a hit: at the highest dose activity change, negative = inhibition, most hits filed as inhibitors. 4.4% of 390,000 active. AID 504339; also: % is scaled to controls: 0 for no effect and ±100 for the full control effect; nearly all actives have a fitted effect of over 50% in size
An asterisk follows results filed as active; ! = repeats disagree; [ ] = another dose, or the depositor's remark. Calls follow the shape of the dose curve; as a rule, active = well fitted curve in the direction sought with a large enough effect; inconclusive = small, poorly fitted or top-dose-only effect, or another doubt; inactive = no such curve, though single readings can be large; an effect the other way counts as inactive or inconclusive. Potency is read from the fitted curve at half-maximal effect.

O=C(c1cc(C2CC2)nn1-c1ccccc1)N1CCN(c2ccc(O)cc2)CC1 was read as HP1b binding inh 71µM*, G9a inh 2.8µM*, BAZ2B inh inconclusive, GLS inhibitor 13% and JMJD2A Tudor 32µM*.
Screening O=C(COc1ccc([N+](=O)[O-])cc1)NCc1ccncc1 returned HP1b binding inh 38%, G9a inh -4%, BAZ2B inh -15%, GLS inhibitor 7% and JMJD2A Tudor 0%[57.1 µM].
c1ccc(Cc2nnc3sc(-c4cccnc4)nn23)cc1 was read as HP1b binding inh -20%, G9a inh inconclusive, BAZ2B inh 9%, GLS inhibitor -2% and JMJD2A Tudor -21%.
`O=C(NC(=S)Nc1ccc(N2CCOCC2)cc1)c1ccccc1` gave HP1b binding inh inconclusive, G9a inh 4.5µM*, BAZ2B inh inconclusive, GLS inhibitor -13% and JMJD2A Tudor inconclusive.
COc1ccc(-n2c(/C=C/c3cc(OC)c(OC)cc3OC)nc3cc4ccccc4cc3c2=O)cc1Cl was read as HP1b binding inh -3%, G9a inh -14%[59 µM], BAZ2B inh 28µM*, GLS inhibitor 3% and JMJD2A Tudor inconclusive.
For COc1ccc2sc(N(CCN(C)C)C(=O)c3ccc4ccccc4c3)nc2c1 the results were HP1b binding inh -14%[57 µM], G9a inh 40µM*, BAZ2B inh inconclusive, GLS inhibitor 1% and JMJD2A Tudor 40µM*.
For Cc1[nH]nc(C(=O)NN=Cc2ccccc2Cl)c1N=NN(C)C the results were HP1b binding inh 14%, GLS inhibitor -7% and JMJD2A Tudor -24%.
`COc1ccc(C(=O)OCC(=O)NC(Cc2ccccc2)C(C)=O)cc1S(=O)(=O)N1CCCC1` (stereo not drawn) gave HP1b binding inh 8%, G9a inh 56µM*, BAZ2B inh 10%, GLS inhibitor 7% and JMJD2A Tudor -19%.
Screening c1ccc(CN2CCC3CC2c2cc(N4CCCCC4)ccc23)cc1 (stereo not drawn) returned GLS inhibitor 17%.
`CCOc1ccc(C(=O)N2CCc3cc(OC)c(OC)cc3C2COc2ccc3c(C)cc(=O)oc3c2)cc1OCC` (stereo not drawn) gave HP1b binding inh 1%, G9a inh 3%[59 µM], BAZ2B inh 0%, GLS inhibitor -3% and JMJD2A Tudor -17%.
O=C1c2ccccc2C(=O)N1CCc1ccccc1 was read as HP1b binding inh inconclusive, GLS inhibitor -15% and JMJD2A Tudor 56µM*.
CC1CCN(C(=O)CSc2nncn2-c2ccccn2)CC1 was read as HP1b binding inh -19%, G9a inh 7.1µM*, BAZ2B inh 9% and JMJD2A Tudor 1%.
For Cc1ccc(OCc2nc(C#N)c(NCCCn3ccnc3)o2)cc1 the results were HP1b binding inh -20%, G9a inh inconclusive, BAZ2B inh 50µM*, GLS inhibitor 16% and JMJD2A Tudor 8%[11.4 µM].
CCOC(=O)c1cc(-c2ccc(C)o2)nn1CCC#N was read as HP1b binding inh 6%, G9a inh 13µM*, BAZ2B inh -39%, GLS inhibitor 6% and JMJD2A Tudor -14%.
Screening Cc1cc(C)c2c(=O)c3c(oc2c1)C(=O)N(Cc1ccc(F)cc1)C3c1cccc(O)c1 (stereo not drawn) returned HP1b binding inh 1%, G9a inh -52%[59 µM], BAZ2B inh -24%, GLS inhibitor -7% and JMJD2A Tudor -35%.
`CCOC(=O)C1CCCN(C(=O)Cn2ncc3c(C)n(Cc4ccccc4Cl)c(C)c3c2=O)C1` (stereo not drawn) gave HP1b binding inh 11%, G9a inh -32%[59 µM], BAZ2B inh -17%, GLS inhibitor 4% and JMJD2A Tudor -22%.
For O=C(CN1CCCCC1)Nc1ccc(F)c(Cl)c1 the results were HP1b binding inh 21%, G9a inh 14%, BAZ2B inh 2%, GLS inhibitor 5% and JMJD2A Tudor 5%.
Screening CCCC[C@@H]1CCCO[C@@](C(=O)NCCN2CCOCC2)(C(F)(F)F)C1 returned HP1b binding inh 10% and JMJD2A Tudor -25%.
For C[C@H](O)[C@@H]1C(=O)N2CCc3c([nH]c4ccccc34)[C@@H]2C[C@@H]1N(C)S(=O)(=O)c1ccccc1 the results were GLS inhibitor 3%.
CCc1cccc(NC(=O)c2cc3c(=O)n(Cc4ccc(OC)cc4)ccc3nc2C)c1 was read as HP1b binding inh 27%, G9a inh -21%[59 µM], BAZ2B inh -8%, GLS inhibitor -2% and JMJD2A Tudor -14%.
For CCCC(c1nnnn1CC1CCCO1)N1CCN(c2ccccc2)CC1 (stereo not drawn) the results were HP1b binding inh 42%, G9a inh 56µM*, BAZ2B inh inconclusive, GLS inhibitor 0% and JMJD2A Tudor -1%.
Screening Clc1ccc(-c2nc3ncccn3c2Nc2ccc3c(c2)OCO3)cc1 returned HP1b binding inh 9%, G9a inh 12%, BAZ2B inh -20%, GLS inhibitor 0% and JMJD2A Tudor -13%[57.1 µM].
COc1cc(CN2CCNC(=O)C2CC(=O)N(C)CCC2CCOCC2)cc(OC)c1 (stereo not drawn) was read as HP1b binding inh 22%, G9a inh -2%[0.501 µM], BAZ2B inh -8%, GLS inhibitor 40% and JMJD2A Tudor inconclusive.
For Cc1ccc(/C=C2\SC(N3CCN(C(c4ccccc4)c4ccccc4)CC3)=NC2=O)o1 the results were HP1b binding inh -20%, G9a inh 4.5µM*, BAZ2B inh inconclusive, GLS inhibitor -37% and JMJD2A Tudor inconclusive.
Screening COc1ccc(OC)c(C(=O)NC(CC(N)=O)c2ccc(N3CCC(Cc4ccccc4)CC3)c([N+](=O)[O-])c2)c1 (stereo not drawn) returned HP1b binding inh -20%, BAZ2B inh 45µM*, GLS inhibitor -11% and JMJD2A Tudor inconclusive.
Screening CC(C)(C)NC(=S)N1CCC2CC1c1cc(-c3ccc4c(c3)OCO4)ccc12 (stereo not drawn) returned GLS inhibitor 16µM*.
O=C(/C=C/c1ccco1)OCC(=O)c1ccc(OC(F)F)cc1 was read as HP1b binding inh 25%, G9a inh inconclusive, BAZ2B inh -2%, GLS inhibitor -15% and JMJD2A Tudor 0%.
O=C(CSc1ccc([N+](=O)[O-])cc1)Nc1ccccc1N1CCOCC1 was read as HP1b binding inh 1%, GLS inhibitor -2% and JMJD2A Tudor -34%.
For COc1ccc(C(=O)OCC(=O)NC2CC2)cc1S(=O)(=O)N(C)Cc1ccccc1 the results were HP1b binding inh 36%, G9a inh 50µM*, BAZ2B inh -2%, GLS inhibitor 0% and JMJD2A Tudor -4%.
For Cc1cccc(NC(=O)C(=O)NCCc2sc(-c3ccccc3)nc2C)c1C the results were HP1b binding inh 26%[57 µM], G9a inh 8%[59 µM], BAZ2B inh 1%, GLS inhibitor 8% and JMJD2A Tudor 3%.
Cc1cccc(OCC(=O)Nc2nonc2NC(=O)COc2cccc(C)c2)c1 was read as HP1b binding inh 15%, GLS inhibitor -7% and JMJD2A Tudor -18%.
CCN1CCN(c2ncnc3c2nnn3Cc2ccccc2)CC1 was read as HP1b binding inh 17%, G9a inh 40µM*, BAZ2B inh 0%, GLS inhibitor 1% and JMJD2A Tudor -13%.
Screening Cc1cc(O)ccc1Nc1nc(-c2sc(N)nc2C)cs1 returned HP1b binding inh -31%, G9a inh 15%[59 µM], BAZ2B inh -2%, GLS inhibitor 40% and JMJD2A Tudor 50µM*.
